Measurements published in PubChem BioAssay (NCATS).
Records with an inconclusive call do not appear. Active and inactive are the calls of the source. The call rests on the fitted dose curve; in most records, active means well fitted curve in the direction sought with a large enough effect; inconclusive means small, poorly fitted or top-dose-only effect, or another doubt; inactive means no such curve, though single readings can be large; an effect the other way counts as inactive or inconclusive.

Tests used:
HACAT = assay: qHTS assay to identify novel small-molecules to repurpose for Merkel cell carcinoma treatment (AID 1296009); details: MCC and control cell lines, CellTiter-Glo viability, 72 h; at 44.8 µM (top of the series) unless noted; further: nearly all actives have a fitted effect of over 60% in size
In short: (§1)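 Luminescence from CellTiter-Glo, read 10 min after addition at room temperature, reported viability following a 72 hr, 37 degree celsius treatment with NPC or MIPE compounds in titration; values normalized to plate controls.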

NIH3T3 = assay: as above; details: MCC and control cell lines, CellTiter-Glo viability, 72 h; at 44.8 µM (top of the series) unless noted
In short: as §1

C33A = assay: Primary qHTS to identify gynecologic anti-cancer compounds using libraries of approved drugs and bioactive compounds (AID 1345084); details: Gynecologic cancer cell panel viability, ATPlite luminescence, 48 h; series mostly up to 57.5 µM; further: nearly all actives have a fitted effect of over 55% in size
In short: (§2)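 Cytotoxicity screen measuring ATP content by luciferase luminescence. Each compound is applied at five concentrations for 48 h at 37 C with 5% CO2.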

CAOV3 = assay: as above; details: Gynecologic cancer cell panel viability, ATPlite luminescence, 48 h; series mostly up to 57.5 µM
In short: as §2

CASKI = assay: as above; details: Gynecologic cancer cell panel viability, ATPlite luminescence, 48 h; series mostly up to 57.5 µM
In short: as §2

Es-2 = assay: as above; details: Gynecologic cancer cell panel viability, ATPlite luminescence, 48 h; series mostly up to 57.5 µM
In short: as §2

HeLa = assay: as above; details: Gynecologic cancer cell panel viability, ATPlite luminescence, 48 h; series mostly up to 57.5 µM
In short: as §2

Hek293T = assay: as above; details: Gynecologic cancer cell panel viability, ATPlite luminescence, 48 h, control line for the selectivity index; series mostly up to 57.5 µM
In short: as §2

JEG-3 = assay: as above; details: Gynecologic cancer cell panel viability, ATPlite luminescence, 48 h; series mostly up to 57.5 µM
In short: as §2

Measured: Potency

CC(=O)/C=C/C1C(C)CC(O[C@@H]2O[C@H](CO)[C@@H](O)[C@H](O)[C@H]2O)CC1(C)C (stereo not given in full)
inactive: all assays above

COc1c(O)cc2c(c1O)C(=O)O[C@H](C)[C@H]2O
inactive: all assays above

O=C(O)/C=C/c1ccc(O[C@@H]2O[C@H](CO)[C@@H](O)[C@H](O)[C@H]2O)cc1
inactive: all assays above

C=C1CCC2C(C)(C)CC(=O)CC2(C)C1CCC(C)CCO (stereo not given)
inactive: all assays above

O=C(O)Cn1nnc(-c2ccc(CN(CCCCOc3ccc(CN4CCCC4)cc3)CCc3ccccc3)cc2)n1
inactive: all assays above

CC(=O)NC1C(OC2CCC3(C)C(CCC4(C)C3CC=C3C5CC(C)(C)CCC5(C(=O)O)C(O)CC34C)C2(C)C)OC(CO)C(O)C1O (stereo not given)
inactive: HACAT inactive [at 17.4 µM] | NIH3T3 inactive [at 17.4 µM] | C33A | CAOV3 | CASKI | Es-2 | HeLa | Hek293T | JEG-3

O=C(O)Cc1cn([C@@H]2O[C@H](CO)[C@@H](O)[C@H](O)[C@H]2O[C@@H]2O[C@H](CO)[C@@H](O)[C@H](O)[C@H]2O)c2ccccc12
inactive: HACAT inactive [at 17.4 µM] | NIH3T3 inactive [at 17.4 µM] | C33A | CAOV3 | CASKI | Es-2 | HeLa | Hek293T | JEG-3

OC[C@H]1O[C@@H](OCc2ccccc2)[C@H](O)[C@@H](O)[C@@H]1O
inactive: all assays above

O=C(O)CCc1c(C(=O)O)[nH]c2cc(Cl)cc(Cl)c12
inactive: HACAT inactive [at 17.4 µM] | NIH3T3 inactive [at 17.4 µM] | C33A | CAOV3 | CASKI | Es-2 | HeLa | Hek293T | JEG-3

CC(O)/C=C/C1(O)C(C)C(O)C(O[C@@H]2O[C@H](CO)[C@@H](O)[C@H](O)[C@H]2O)CC1(C)C (stereo not given in full)
inactive: HACAT inactive [at 17.4 µM] | NIH3T3 inactive [at 17.4 µM] | C33A | CAOV3 | CASKI | Es-2 | HeLa | Hek293T | JEG-3

CC1(C)CC2C(O)C3=C(CC(C)(O)C2C1)C(=O)OC3 (stereo not given)
inactive: all assays above

O=C(O)c1cc(C(F)(F)F)ccc1N1CC[C@H](OCc2ccccn2)C1
inactive: all assays above

COC(=O)C1=CO[C@@H](O[C@@H]2O[C@H](CO)[C@@H](O)[C@H](O)[C@H]2O)/C(=C\CO)[C@@H]1CC(=O)OCCc1ccc(O)cc1
inactive: HACAT inactive [at 17.4 µM] | NIH3T3 inactive [at 17.4 µM] | C33A | CAOV3 | CASKI | Es-2 | HeLa | Hek293T | JEG-3

Cc1oc2nc3c(c(NC(=O)CN4CCCC4=O)c2c1C)CCCC3
inactive: all assays above

CC(=O)OC1C(O)/C(C)=C\C2C(OC(=O)c3ccccc3)C(C)CC2(OC(C)=O)C(OC(C)=O)C(C)/C=C/C(C)(C)C1OC(C)=O (stereo not given)
inactive: HACAT inactive [at 17.4 µM] | NIH3T3 inactive [at 17.4 µM] | C33A | CAOV3 | CASKI | Es-2 | HeLa | Hek293T | JEG-3
